Reference: PubChem BioAssay (EPA / NIEHS)
Activity calls are given as the source filed them. The calls were made as follows: active = hit-call score of the fitted dose curve at least 0.9, where 1 is the maximum; inactive = score below 0.9.

Assay: APR_HepG2_NuclearSize_1hr: Apredica 1-hour HepG2 Assay for Nuclear Size (AID 2282670)
Conditions: high-content imaging, actives raise or lower the signal
Method: APR_HepG2_1hr is a cell-based, multiplexed-readout assay that uses HepG2, a human liver cell line, with measurements taken at 1 hour after chemical dosing in a 384-well plate.APR_HepG2_NuclearSize_1hr is one of 10 assay component(s) measured or calculated from the APR_HepG2_1hr assay. It is designed to make measurements of cell phenotype, a form of morphology reporter, as detected with fluorescence intensity signals by HCS Fluorescent Imaging technology.Data from the assay component APR_HepG2_NuclearSize_1hr was analyzed into 1 assay endpoint. This assay endpoint, APR_HepG2_NuclearSize_1hr, was analyzed with bidirectional fitting relative to DMSO as the negative control and baseline of activity. Using a type of morphology reporter, measures of all nuclear dna for gain or loss-of-signal activity can be used to understand the signaling at the nuclear-level. Furthermore, this assay endpoint can be referred to as a primary readout, because this assay has produced multiple assay endpoints where this one serves a signaling function. To generalize the intended target to other relatable targets, this assay endpoint is annotated to the cell morphology intended target family, where the subfamily is organelle conformation.
Cells were treated with dimethyl sulfoxide (DMSO) as a solvent control at a final concentration of 0.5% v/v or with compounds in DMSO with a resulting final DMSO concentration of 0.5% v/v. Compound treatment was done at concentrations of 0.39, 0.78, 1.56, 3.12, 6.24, 12.5, 25, 50, 100, and 200 uM in duplicate on each plate. Cells were treated with compounds for 1, 24, or 72 hr. Carbonyl […] m-chloro-phenylhydrazone (CCCP) and taxol were used as positive controls for mitochondrial function and cytoskeletal stability, respectively; DMSO served as the negative control for this experiment. Cells were fixed by the direct addition of 50 uL formaldehyde in Hank's Balanced Salt Solution (HBSS) to a final concentration of 3.7%. After incubation in the fixation medium for 30 min at room temperature (293-298 K), cells were rinsed twice with HBSS and treated with cell permeabilization buffer (16 uL of 0.5% Triton X-100) for 10 min at room temperature (293-298 K) before labeling. For mitochondrial membrane potential and mitochondrial measurements, pre-fixed cells were incubated with 50 uL of MitoTracker Red CMXRos (Invitrogen) at a concentration of 250 nM for 30 min before fixation. In the remaining cases, post-fixed cells were labeled by incubation with a multiplexed mixture of primary antibodies in HBSS for 60 min at room temperature (293-298 K) to detect immunoreactivity of c-Jun (1:500), phospho-histone H3 (1:100), phospho-histone H2A.x (1:200), p53 (1:400), alpha-tubulin (1:200) and Hoechst 33342 (2 ug/mL). Cells were labeled for multiplexed imaging on two separate plates: a) Hoechst 33342, MitoTracker Red, phospho-histone H3, and alpha-tubulin, and b) Hoechst 33342, phospho-histone H2A.x, and c-Jun. A final rinse with HBSS (50 uL) was performed before analysis. The primary and secondary antibodies for the proteins were phospho-histone H3 (rabbit anti-phospho-histone H3 and FITC-donkey anti-rabbit IgG), phospho-histone H2A.x (mouse anti-phospho-histone H2A.x and FITC-donkey anti-mouse IgG), c-Jun (rabbit anti-phospho-c-Jun and Cy3-donkey anti-rabbit IgG), p53 (sheep anti-p53 and Cy5-donkey anti-sheep IgG), alpha-tubulin (mouse anti-alpha-tubulin and Cy5-donkey anti-mouse IgG). These antibodies are available as the CellCiphr HepG2 assay kit (Millipore).Digital images of each well were captured using a Cellomics ArrayScan VTI (Thermo Scientific Cellomics) (0.8 NA objective, 0.63x optical coupler, and XF-93 filter set) at 20x magnification. The images were acquired using the autofocus feature of the ArrayScan instrument, which entails the following steps. First, the camera focuses on channel 1 (Hoechst 33342), where nuclei are identified. Second, a Z offset of 1 um is used for capturing mitochondria (MitoTracker Red). […]

Structure (SMILES)	outcome
CCOP(=O)(OCC)Oc1nc(Cl)c(Cl)cc1Cl	inactive
CC(C)Nc1nc(Cl)nc(NC(C)C)n1	inactive
CSC(=O)c1c(C(F)F)nc(C(F)(F)F)c(C(=O)SC)c1CC(C)C	inactive
CO/N=C(/C1=NOCCO1)c1ccccc1Oc1ncnc(Oc2ccccc2Cl)c1F	inactive
CCCC(=NOCC)C1=C(O)CC(CC(C)SCC)CC1=O (stereo not given)	inactive
O=C1C2CC=CCC2C(=O)N1SC(Cl)(Cl)Cl (stereo not given)	inactive
N#CN=C1SCCN1Cc1ccc(Cl)nc1	inactive
CCOc1cc(C(C)(C)C)ccc1C1COC(c2c(F)cccc2F)=N1 (stereo not given)	inactive
CCOc1nc(C(Cl)(Cl)Cl)ns1	inactive
Clc1cccc(C(Cl)(Cl)Cl)n1	inactive
Cc1cnc(C2=NC(C)(C(C)C)C(=O)N2)c(C(=O)O)c1 (stereo not given)	inactive
Cc1nc(N(C)C)nc(OC(=O)N(C)C)c1C	inactive
C=C(C)CN(CC)c1c([N+](=O)[O-])cc(C(F)(F)F)cc1[N+](=O)[O-]	inactive
CS(=O)(=O)c1ccc(C(=O)C2C(=O)CCCC2=O)c([N+](=O)[O-])c1	inactive
COC(=O)N(C(=O)N1CO[C@@]2(C(=O)OC)Cc3cc(Cl)ccc3C2=N1)c1ccc(OC(F)(F)F)cc1	inactive
CC1(C)CON(Cc2ccccc2Cl)C1=O	inactive
COc1ccc(-c2ccccc2)cc1NNC(=O)OC(C)C	inactive
CC(C)NC(=O)N1CC(=O)N(c2cc(Cl)cc(Cl)c2)C1=O	inactive
CN/C(=N\[N+](=O)[O-])NCc1cnc(Cl)s1	inactive
Nc1cnn(-c2ccccc2)c(=O)c1Cl	inactive

Structure (SMILES)	outcome
CC(C)N1C(=O)N(c2ccccc2)CSC1=NC(C)(C)C	inactive
CC1(C)C(C(=O)OC(C#N)c2cccc(Oc3ccccc3)c2)C1(C)C (stereo not given)	inactive
CNC(=O)N(C)c1nnc(C(C)(C)C)s1	inactive
COC(=O)c1c(C(F)F)nc(C(F)(F)F)c(C2=NCCS2)c1CC(C)C	inactive
COC(=O)NS(=O)(=O)c1ccc(N)cc1	inactive
COCC(C)N(C(=O)CCl)c1c(C)csc1C (stereo not given)	inactive
CCCCOCN(C(=O)CCl)c1c(CC)cccc1CC	inactive
CCCCC(C#N)(Cn1cncn1)c1ccc(Cl)cc1 (stereo not given)	inactive
CCOP(=S)(OCC)Oc1nc(Cl)n(C(C)C)n1	inactive
N#Cc1c(Cl)cccc1Cl	inactive
CC1(C)C(C=C(Cl)Cl)C1C(=O)OC(C#N)c1cccc(Oc2ccccc2)c1 (stereo not given)	inactive
COP(=S)(OC)Oc1ccc([N+](=O)[O-])c(C)c1	inactive
O=c1n(Cl)c(=O)n(Cl)c(=O)n1Cl	inactive
Cc1cc(C)nc(Nc2ccccc2)n1	inactive
CC(C)=CC1C(C(=O)OCc2coc(Cc3ccccc3)c2)C1(C)C (stereo not given)	inactive
O=P(O)(O)CCCl	inactive
CCSC(=O)N1CCCCCC1	inactive
Cc1ccc(N=CN(C)C=Nc2ccc(C)cc2C)c(C)c1	inactive
Nc1c(Cl)c(Cl)nc(C(=O)O)c1Cl	inactive
CCN(CC)c1nc(C)cc(OP(=S)(OC)OC)n1	inactive
